This is a sample that favours compounds with a hit; in the whole collection about 4.2% have one here.
Wnt bcat act: Wnt/beta-catenin pathway activators, primary screen, cell-based, plate reader, single point. Wnt/beta-catenin reporter cell assay, activator. activation, % at 9.35 µM. 300,000 tested, 1.2% active; in the data active = activation above about 30%, passing the limit was not always enough; inconclusive = no clear call, values can overlap the other calls;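 note: 0% = neutral control wells and 100% = positive control wells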
hgDAF12 agonist: H. glycines DAF-12 receptor agonists, primary screen, cell-based, luminescence, HEK293, GAL4 fusion, UAS-luciferase; 370,000 tested, 1.8% active; activation, % at 6.8 µM; HEK293 GAL4-hgDAF12 UAS-luciferase reporter, agonist luminescence; normalized to butyrate control; Nuclear hormone receptor DAF-12 (Heterodera glycines), GAL4 fusion;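 active = activation above a cutoff set at the mean of all screened compounds plus 3 SD, cut at about 10% in these data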;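 note: 0% = DMSO wells and 100% = sodium butyrate wells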
hcDAF12 agonist: H. contortus DAF-12 nuclear receptor activators, primary screen, cell-based, luminescence, HEK293, lit1-tk-luc reporter; HEK293 hcDAF-12 lit1-tk-luc reporter; 0% DMSO, 100% Δ7-dafachronic acid; AID 652067, 2013; 370,000 tested, 1.4% active; activation, % at 6.8 µM;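 active = activation above the mean of all tested compounds plus 3 SD, cut at about 5.5% in these data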;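 note: 100% = response to 3 µM Δ7-dafachronic acid high control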
esBAF inh: Bmi1 luciferase reporter increase in mESCs, primary screen, esBAF inhibitor project, mouse ES cells, Bmi1 luciferase knock-in, single point; 24 h; 100% = twice the neutral-well signal; reporter increase, % at 12.5 µM; 350,000 tested, 2% active; AID 602393, 2012; in the data active = activation above about 40%; inconclusive = no clear call, values can overlap the other calls;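 note: 0% = median of the plate's neutral control wells and 100% = double that signal; a rise in the Bmi1 reporter signal indicates esBAF inhibition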
ssDAF12 agonist: S. stercoralis DAF-12 nuclear receptor activators, primary screen, cell-based, luminescence, HEK293, GRIP1 co-expression, lit1-tk-luc. Nuclear hormone receptor DAF-12 (Strongyloides stercoralis). HEK293 ssDAF-12/GRIP1 lit1-tk-luc reporter; % of 3 µM dafachronic acid response. activation, % at 6.8 µM. 370,000 tested, 1% active;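 active = activation above the mean over all tested compounds plus 3 SD, cut at about 0.9% in these data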;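 note: 0% = DMSO-only wells and 100% = 3 µM delta7-dafachronic acid wells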
DAX1 StAR inh: DAX1 (NR0B1) inhibitors on StAR promoter, primary screen, cell-based, luminescence, SF-1 (NR5A1), full-length DAX-1 | inhibition, % at 6.8 µM | 370,000 tested, 1.1% active | AID 652010, 2013 | HEK293T StAR-luciferase reporter, SF-1/DAX-1 repression relief;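 active = inhibition above the mean over all tested compounds plus 3 SD, cut at about 3.6% in these data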;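 note: 0% = DAX-1 cells with DMSO and 100% = cells lacking DAX-1 with DMSO; higher inhibition means more luminescence from relief of DAX-1 repression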
* marks the source's active call; other numbers are inactive results; ? = inconclusive; . = no result shown.

SMILES	Wnt bcat act	hgDAF12 agonist	hcDAF12 agonist	esBAF inh	ssDAF12 agonist	DAX1 StAR inh
COc1ccc(C(=O)COc2ccc(C)cc2NC(C)=O)cc1	55.9*	10.5*	2.2	.	-0.5	2.3
Cc1ccnc(SCC(=O)N2CCc3ccccc32)n1	13.7	6.4	-1.0	55.8*	-0.2	0.8
COc1ccc(C(C#N)=Cc2ccc(OC)c(OC)c2)cc1	2.0	7.7	-0.7	68.4*	-1.1	0.1
CCCC(C)NNC(=O)c1cc2ccccc2[nH]1 (configuration not stated)	.	-0.9	0.0	13.9	-0.9	0.2
Cc1cccc(-n2ncc3c(Nc4ccc(F)cc4)ncnc32)c1	10.5	4.9	-2.4	71.1*	-1.4	1.7
COc1ccc(OCc2cc(C(=O)N(C)C(C)c3ccon3)no2)c(Cl)c1 (configuration not stated)	18.7	9.6	2.7	73.5*	-0.2	2.1
O=C(COc1ccc2ccccc2c1)N1CCCC1	36.5*	7.3	1.2	26.3	-0.5	1.5
O=[N+]([O-])c1cccc(COc2ccc(CO)cc2)c1	1.1	18.8*	7.0*	.	2.6*	1.9
CSc1nc2sc3c(c2c(=O)n1C)CCCC3	.	2.4	0.4	44.7*	-0.5	0.7
COc1ccc(/C=C2\SC(=O)N(CCNC(=O)Cn3cnnn3)C2=O)cc1	19.5	.	.	.	.	.
COc1ccc(N2CC(=O)N(c3ccccc3)C2=S)cc1	3.8	12.3*	4.3	.	-0.3	1.8
O=C(NCC1CC1)[C@@H]1[C@@H](CO)[C@@H]2Cn3c(ccc(-c4ccccc4)c3=O)[C@@H]2N1Cc1cocn1	.	.	.	0.6	.	.
Cc1ccc(C(=O)NCCCc2ccccc2)s1	52.6*	9.6	6.2*	.	-0.3	1.5
CCCCCNC(=O)C(C1CC1)n1c(=O)c(-c2cc3ccccc3[nH]2)nc2ccccc21 (configuration not stated)	-9.6	3.3	2.1	.	-0.4	0.1
C[C@@H]1CN([C@@H](C)CO)C(=O)c2cccc(NC(=O)Nc3ccc4c(c3)OCO4)c2O[C@H]1CN(C)S(=O)(=O)c1cccs1	.	.	.	16.7	.	.
COc1cc(Cl)ccc1OCc1cc(C(=O)N(C)CC2CCCCO2)no1 (configuration not stated)	40.3*	12.1*	1.6	69.7*	-1.0	0.3
CCOC(=O)C(c1ccccc1)C(Nc1ccc(Cl)c(Cl)c1)c1ccccn1 (configuration not stated)	0.3	-0.3	0.9	.	1.0*	-0.3
O=C(/C=C/c1ccccc1)NC(=O)c1ccccc1O	21.1	11.6*	2.2	?	-0.3	1.6
CC(C)n1c(CN(C)c2ccccc2)nc2ccccc21	0.3	-2.3	-3.0	-4.3	-1.9	-0.5
Cc1nc(-c2ccccc2)cc(N2CCCC2)n1	.	2.4	-0.6	-10.7	-0.7	0.2
Cc1cc(C)nc(/N=C(\N)N2CCCCCC2)n1	-3.1	2.9	-0.9	4.3	-1.5	-0.5
Cc1nc(Nc2ccccc2C(F)(F)F)sc1C(=O)N(C)C	16.2	3.6	-0.4	48.6*	-1.3	1.2
COc1ccc(-c2nnc(SCC(=O)N3CCCC3)o2)c(OC)c1	12.2	11.9*	1.8	39.7	-1.0	0.7
O=C(Nc1ccc(CN2CCOCC2)cc1)c1ccc(Br)cc1	-0.1	-1.7	-1.6	?	-0.6	-0.3
O=C(C[C@@H]1CC[C@@H](NC(=O)Nc2ccc(C(F)(F)F)cc2)[C@@H](CO)O1)NCCN1CCCC1	.	.	.	-3.9	.	.
SMILES	Wnt bcat act	hgDAF12 agonist	hcDAF12 agonist	esBAF inh	ssDAF12 agonist	DAX1 StAR inh
CC(=O)Nc1nc(COc2ccc3ccccc3c2)cs1	54.8*	3.7	-1.4	31.5	-1.4	0.1
O=C(COc1ccc(Br)cc1Cl)c1ccc[nH]1	18.6	13.1*	3.2	74.2*	-1.5	0.0
c1ccc(COc2ccc(OCCn3cncn3)cc2)cc1	.	12.9*	3.9	68.4*	-0.2	2.7
C[C@@H]1CN([C@H](C)CO)C(=O)Cc2cc(NS(=O)(=O)c3ccc(F)cc3)ccc2O[C@H]1CN(C)S(=O)(=O)c1ccc(F)cc1	.	.	.	4.0	.	.
O=C(Nc1ccccc1)N1C[C@@H]2[C@H](c3ccccc31)[C@H](CO)N2Cc1cocn1	.	.	.	7.2	.	.
O=C(O)c1ccc(-c2ccccc2Cl)o1	.	-2.8	-1.3	-3.4	-0.9	-0.7
CC1(N2CCOCC2)C(=O)c2ccccc2C1=O	-1.5	2.8	-0.1	.	-0.6	0.6
CO[C@H](CN(C)C(=O)c1cnccn1)[C@H](C)CN([C@@H](C)CO)S(=O)(=O)c1ccc(Cl)cc1	.	.	.	-4.4	.	.
COc1ccc(OC)c(Cc2nnc(CCC(=O)N3CCN(C4CCCC4)CC3)o2)c1	17.1	4.1	2.3	33.0	-0.9	3.7*
O=C(N/N=C\c1cn[nH]c1-c1ccccc1)c1cccnc1	-2.7	1.3	2.2	3.0	-0.6	0.8
O=C(NCc1ccc(Cl)cc1)c1ccc(Cl)cc1[N+](=O)[O-]	0.3	1.6	-0.3	-8.3	-0.9	0.6
COc1ccc(NC(=O)N(C)C[C@H]2Oc3ccc(NS(C)(=O)=O)cc3CC(=O)N([C@@H](C)CO)C[C@@H]2C)cc1	.	.	.	1.4	.	.
O=C(/C=C/NNC(=O)c1ccccc1)c1ccc(Br)cc1	.	6.5	1.3	20.7	-0.5	1.0
CCOc1ccc(NC(=O)Cn2ncc3ccccc32)cc1	17.5	6.3	0.7	50.7*	0.2	0.9
N#Cc1ccccc1NC(=O)c1ccc(-c2ccccc2Cl)o1	-2.9	2.5	1.1	50.2*	-0.2	0.6
COc1cc(NC(=O)C2=C(N3CCOCC3)/C(=C/c3ccc(Cl)cc3)CC2)cc(OC)c1OC	.	-2.0	0.1	.	-1.3	-0.3
COc1ccc(CNC(=O)c2noc3c2CCCCC3)cc1	3.4	7.9	1.9	30.2	-0.8	1.4
CCOc1cc(N2CCOCC2)c(OCC)cc1NC(=O)COC(=O)CCOc1ccc(C(C)(C)C)cc1	3.9	0.0	-0.2	3.8	-0.7	-0.5
Cc1ccccc1-c1noc(-c2ccccc2F)n1	-1.5	6.0	1.8	66.9*	-0.6	2.1
C[C@H]1CN([C@@H](C)CO)C(=O)c2ccccc2-c2ccccc2CO[C@H]1CN(C)S(=O)(=O)c1cccc(F)c1	.	.	.	4.6	.	.
CC1(C)CC(=O)C(C2C3=C(CC(C)(C)CC3=O)Oc3c(Br)cc(Br)cc32)=C(O)C1 (configuration not stated)	1.6	11.2*	2.9	-48.4	0.7	0.5
CN(C)C(=O)C[C@@H]1C[C@H]2c3cc(NC(=O)CC4CC4)ccc3O[C@H]2[C@H](CO)O1	.	.	.	-0.3	.	.

High-throughput results from PubChem.
